Compound activity from PubChem.
rCAG RNA binder = binders of r(CAG) RNA repeats, primary screen, biochemical, fluorescence | inhibition, % at 3 µM | actives 1.3% (n = 370,000) | r(CAG) RNA repeat, TO-PRO-1 dye displacement fluorescence;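 active means inhibition above the plate cutoff, the mean of all test compounds on that plate plus 3 SD, cut at about 35% in these data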;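 further: 0% = DMSO alone and 100% = 100 µM mitoxantrone as full dye displacement; higher means more dye released from RNA so lower well fluorescence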
proKLK7 act = proKLK7 zymogen activators, primary screen, biochemical, fluorescence intensity | actives 0.9% (n = 370,000) | activation, % at 7 µM | Kallikrein-7 (Homo sapiens), P49862 | AID 652039, 2013 | purified proKLK7, EDANS-DABCYL substrate fluorescence; 100% is mature enzyme control, 0% vehicle;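 active means activation above the mean of all tested compounds plus 3 SD, computed per campaign excluding outliers beyond control limits, cut at about 13% in these data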
DSG3 Ab inh = inhibitors of pemphigus antibody binding to DSG3, primary screen, biochemical, bead-based, flow cytometry, scFv-GFP; Desmoglein-3 (Homo sapiens), P32926; DSG3-coupled beads, scFv-anti-DSG3-GFP binding; active compounds read low; binding (percent of control), % at 10 µM; actives 0.48% (n = 310,000); AID 588358, 2011;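 active means binding more than 3 SD below its plate's average and above zero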;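 further: hits lower antibody fragment binding to DSG3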
MPTP inh = mitochondrial permeability transition pore inhibitors, primary screen, biochemical, isolated mouse mitochondria, absorbance | inhibition, % at 10 µM | Ca2+ swelling absorbance, 30 min | actives 1.4% (n = 360,000);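 active means inhibition of 50% or more, scaled per plate between neutral and stimulator controls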;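 further: 0% = DMSO wells given calcium and 100% = 1 mM EGTA wells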
ADAM10 inh = human ADAM10 inhibitors, primary screen, biochemical, QFRET, HTS | recombinant ADAM10, EDANS/DABCYL FRET peptide cleavage, 3 h | Disintegrin and metalloproteinase domain-containing protein 10 (Homo sapiens), O14672 | inhibition, % at 7 µM | actives 0.62% (n = 370,000) | AID 720582, 2013;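 active means inhibition above a per-campaign cutoff equal to the mean of compounds falling between control-based bounds plus 3 SD, cut at about 20% in these data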;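 further: 0% = DMSO wells while the 100% control is not disclosed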
Target sequence (O14672 214-748 limits assumed): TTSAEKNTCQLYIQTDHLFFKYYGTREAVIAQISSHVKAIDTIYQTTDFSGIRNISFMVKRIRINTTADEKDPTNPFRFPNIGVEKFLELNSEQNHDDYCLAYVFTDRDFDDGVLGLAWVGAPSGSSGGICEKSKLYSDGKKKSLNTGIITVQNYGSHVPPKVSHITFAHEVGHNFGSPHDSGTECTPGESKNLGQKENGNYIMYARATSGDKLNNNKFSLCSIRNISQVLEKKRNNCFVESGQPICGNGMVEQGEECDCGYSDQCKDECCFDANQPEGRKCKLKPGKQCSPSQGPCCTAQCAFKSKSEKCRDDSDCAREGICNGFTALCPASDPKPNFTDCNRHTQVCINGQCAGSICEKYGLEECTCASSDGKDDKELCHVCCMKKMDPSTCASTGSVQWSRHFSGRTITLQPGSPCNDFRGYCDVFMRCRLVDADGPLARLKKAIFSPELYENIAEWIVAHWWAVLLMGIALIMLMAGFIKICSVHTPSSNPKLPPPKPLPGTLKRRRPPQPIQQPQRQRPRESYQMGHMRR
ADAM17 inh = ADAM17 inhibitors, primary screen, biochemical, QFRET. Disintegrin and metalloproteinase domain-containing protein 17 (Homo sapiens), P78536. recombinant ADAM17, EDANS/DABCYL FRET peptide cleavage. inhibition, % at 6.95 µM. actives 0.83% (n = 370,000). AID 720648, 2013;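 active means inhibition above the mean of compounds lying between control limits plus 3 SD, set per campaign, cut at about 8.5% in these data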;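 further: 0% = DMSO-only wells as the low control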
proKLK7 act conf = proKLK7 zymogen activators, confirmation, biochemical, fluorescence intensity, triplicate | shares compounds with proKLK7 act | purified proKLK7, EDANS-DABCYL substrate fluorescence; scaled: vehicle 0, mature enzyme 100 | activation, % at 7 µM | actives 68% (n = 3,200) | AID 686949, 2013;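 active means activation, as change over the incubation, above the mean of all tested compounds plus 3 SD, cut at about 13% in these data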
EDANS interfere = EDANS-DABCYL substrate optical interference, artefact control for kallikrein-7 zymogen activator project, biochemical, fluorescence intensity, high throughput. shares compounds with proKLK7 act. no enzyme, 4 h; solvent 0%, active enzyme control 100%. activation, % at 7 µM. actives 80% (n = 3,200). AID 686952, 2013;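 active means activation above the all-compound mean plus 3 SD, ignoring values outside control-based bounds, cut at about 4.8% in these data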;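 further: value is the 4 h activation minus the activation read at time zero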
EDANS interf = optically interferes with EDANS-DABCYL fluorescence, kallikrein-7 activator counter-screen | shares compounds with proKLK7 act | EDANS-DABCYL peptide fluorescence interference, no enzyme | EC50, µM | actives 20% (n = 250) | AID 720493;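 active means compounds that raise the fluorescence signal in this interference counterscreen, with EC50 at or below 10 µM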;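 further: intact quenched peptide substrate alone read at 355 nm excitation and 520 nm emission; signal is fluorescence gain from T0 to T4 after four hours at room temperature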
The depositor's hits bear a star; i = inactive; x = no result shown. Sampled rows, rich in hits. Any-hit rate of the full collection: about 4.7%.

SMILES	rCAG RNA binder	proKLK7 act	DSG3 Ab inh	MPTP inh	ADAM10 inh	ADAM17 inh	proKLK7 act conf	EDANS interfere	others
COc1ccc(CNC(=O)CN(C(=O)CCC(=O)Nc2ccccn2)c2cccc(C)c2C)cc1	-5.0	0.1	102.2	0.1	-2.9	-3.9	x	x
O=C(C(=O)N1CCC(CNS(=O)(=O)c2ccccc2)CC1)c1cc2ccccc2o1	3.4	-0.6	x	x	-4.0	-2.0	x	x
c1coc(C2Nc3ccccc3-c3nc4ccccc4n32)c1 (centres undefined)	24.7	15.9*	105.0	24.0	i	i	39.2*	40.0*
CC(C)N(C(=O)[C@H]1C[C@H](CC(=O)NCCN2CCOCC2)C(=O)N2CCc3c([nH]c4cc(-c5ccco5)ccc34)[C@]12C)C(C)C	0.8	123.7*	105.0	-0.9	-400.1	-102.2	120.0*	127.2*
O=C(CCn1nc(-c2ccccc2)ccc1=O)N1CCN(c2ccccc2)CC1	-0.3	0.0	93.0	0.3	-3.8	-4.4	x	x
COC(=O)c1cc(-c2cccc(C(C)C)c2)c(=O)n2c1CCC2	-1.5	0.5	x	x	-15.7	-5.2	x	x
Clc1ccc(SCc2nc3ccccc3[nH]2)cc1	1.2	0.1	99.1	15.8	-8.1	-6.2	x	x
Cc1[nH]c2ccccc2c1CCCO	-0.6	1.9	x	x	-29.9	-15.6	x	x
c1csc(CNc2nc(Oc3ccncc3)c3sccc3n2)c1	0.1	17.1*	x	0.6	i	-296.1	5.1	11.7*
COc1ccc(NC(=O)CC(Cc2ccccc2)C(=O)O)cc1 (centres undefined)	2.5	0.5	99.2	2.0	0.2	-0.4	x	x
Nc1nc2ccc(Cl)cc2cc1C(=O)NCCCN1CCOCC1	6.0	19.3*	x	-0.7	-493.4	-131.4	14.6*	11.8*	EDANS interf=i
Cc1ccc2nc(NC(=O)c3ccc4ncsc4c3)sc2c1	11.3	14.5*	-6.3*	0.5	-82.0	-11.1	14.7*	6.8*	EDANS interf=i
C=CCNC(=O)c1onc(CSc2ccccc2)c1C(=O)O	6.0	-0.4	100.2	0.4	1.0	-1.4	x	x
COc1ccc(-c2nc(C#N)c(NCCN(C)C)o2)cc1	-1.0	-12.9	97.8	-0.2	-390.6	-110.3	x	x
CNc1cncc(-c2ccc(F)c(F)c2)n1	-0.3	36.9*	x	0.5	i	i	15.5*	25.4*
C=CCn1c(=N)c(C(=O)NCCCOC)cc2c(=O)n3cc(C)ccc3nc21	3.5	143.3*	100.2	1.8	i	i	58.4*	61.5*
N#Cc1c(NC(=O)COC(=O)c2nccnc2N)sc2c1CCCC2	16.0	16.8*	94.5	-1.1	-152.5	-50.1	16.0*	13.5*	EDANS interf=>69.5
CC(=O)c1cc2c(cc1NS(=O)(=O)c1ccccc1Br)OCO2	6.0	40.7*	102.7	0.4	6.8	-3.9	14.7*	5.3*	EDANS interf=>69.5
COc1c2c(c(OC)c3c1c(=O)c1ccccc1n3C)OCO2	4.1	0.9	85.4	0.0	-8.8	-3.6	x	x
CCc1nc(CN2CCCC(C(=O)c3ccc4c5c(cccc35)CC4)C2)c(C)[nH]1 (centres undefined)	8.8	15.3*	95.9	4.0	-467.1	-140.2	-4.0	0.1
Cc1cc(NC(=O)CSc2nc3c(C)ccc(C)c3cc2C#N)no1	0.6	-0.2	104.9	-0.9	-1.0	-5.2	x	x
